Cycloheximide cs: counter-screen for Shiga toxin inhibitors: cycloheximide protein synthesis inhibition; max response, %; AID 2314; cell reporter, cycloheximide protein synthesis inhibition counterscreen; actives 12% (n = 300,000); in the data active = max response mostly above about 13%, no sharp cut-off; inactive = mostly below about 14%; note: read at 38.3 µM for the half of the compounds with a filed dose; 0% is about no effect
Sm TGR block: S. mansoni TGR enzyme inhibition. Q962Y6. Potency, µM (highest dose often 114 µM), without a hit: top-dose activity change, negative = inhibition, usual class: inhibitors. purified TGR, DTNB reduction, TNB absorbance 405 nm. actives 3% (n = 360,000). AID 485364; note: potency is the fitted concentration of half-maximal effect; % is set by controls: 0 for no effect and ±100 for the full control effect; nearly all actives have a fitted effect of over 60% in size
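First, TGR (20 nM dispensed) and NADPH were mixed with compound. Second, a 15 min room-temperature incubation followed. Third, further NADPH and then DTNB were added to start the reaction. Finally, TNB absorbance was monitored kinetically.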
FBPA Giardia inh: blocks Giardia fructose-bisphosphate aldolase activity | purified Giardia FBPA | actives 0.71% (n = 290,000) | A8B2U2 | Potency, µM (highest dose often 59.6 µM), inactives show at the highest dose activity, negative = inhibition, actives largely listed as inhibitors; note: potency is the fitted concentration of half-maximal effect; % is set by controls: 0 for no effect and ±100 for the full control effect; nearly all actives have a fitted effect of over 55% in size
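Giardia FBPA (40 nM reagent) was preincubated 10 min at RT with compound (up to 57.5 uM final), then substrate plus GAPDH/TPI/NAD/arsenate coupling system with diaphorase/resazurin was added; resorufin fluorescence (525/598 nm) was read after 20 min.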
TbPYK inhibitor: blocks Trypanosoma brucei pyruvate kinase. TbPYK enzyme, Kinase-Glo Plus ATP luminescence, 45 min. AID 624173. Potency, µM (top dose mostly 76.8 µM), inactives show at the highest dose activity, negative = inhibition, most hits filed as inhibitors. Q57TT1. actives 0.12% (n = 410,000); note: potency is the fitted concentration of half-maximal effect; % is set by controls: 0 for no effect and ±100 for the full control effect; nearly all actives have a fitted effect of over 50% in size
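T. brucei PYK with substrate was exposed to pin-transferred compounds across a concentration series, then started with 130 uM ADP (final). After 45 min at room temperature, Kinase-Glo Plus luminescence was read, normalized and curve-fitted.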
Shiga toxin inh: blocks Shiga toxin action in Vero cells. inhibition, % at 38.7 µM. Vero cells, Shiga toxin protein synthesis inhibition reporter. actives 9.2% (n = 290,000); in the data active = inhibition mostly above about 28%, no sharp cut-off; inactive = mostly below about 43%; note: 0% is about no effect
LmPK inh: LmPK (Leishmania mexicana) enzyme inhibition; Potency, µM (doses to about 57.5 µM), inactives show at the top dose activity change, negative = inhibition, actives largely listed as inhibitors; purified LmPK, Kinase-Glo ATP luminescence, 1 h; Q27686; actives 0.37% (n = 290,000); AID 1721; note: potency is the fitted concentration of half-maximal effect; % is set by controls: 0 for no effect and ±100 for the full control effect
Target sequence (Q27686 whole entry, looked up): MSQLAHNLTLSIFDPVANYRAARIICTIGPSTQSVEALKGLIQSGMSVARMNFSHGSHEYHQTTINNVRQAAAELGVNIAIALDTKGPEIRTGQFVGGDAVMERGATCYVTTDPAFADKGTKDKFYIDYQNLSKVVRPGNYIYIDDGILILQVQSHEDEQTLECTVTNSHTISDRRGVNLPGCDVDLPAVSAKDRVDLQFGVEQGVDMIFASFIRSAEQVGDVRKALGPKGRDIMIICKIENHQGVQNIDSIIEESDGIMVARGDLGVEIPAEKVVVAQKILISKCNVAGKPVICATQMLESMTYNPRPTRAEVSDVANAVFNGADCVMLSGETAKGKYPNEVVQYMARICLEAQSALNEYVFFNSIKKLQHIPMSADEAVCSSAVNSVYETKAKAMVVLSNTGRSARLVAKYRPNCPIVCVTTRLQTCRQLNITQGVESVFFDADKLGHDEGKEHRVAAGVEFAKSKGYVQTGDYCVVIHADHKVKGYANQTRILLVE
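Purified LmPK (0.1 nM) converted ADP (0.1 mM) to ATP with PEP (0.5 mM) in imidazole buffer pH 7.2 with KCl and MgCl2, 1 h at room temperature. ATP was read by Kinase-Glo luminescence; data normalized to uninhibited and no-enzyme controls.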
* hit, by the source's call; ? = inconclusive; · = no result shown; [ ] = remark or other dose. Only a selection was taken, and hits are over-represented in it overall. Unless noted, calls come from the whole dose curve; as a rule, active = well fitted curve in the direction sought with a large enough effect; inconclusive = small, poorly fitted or top-dose-only effect, or another doubt; inactive = no such curve, though single readings can be large; an effect the other way counts as inactive or inconclusive.

SMILES | Cycloheximide cs | Sm TGR block | FBPA Giardia inh | TbPYK inhibitor | Shiga toxin inh | LmPK inh
Cc1cccc(OCC(=O)N(Cc2ccccc2)c2ccccn2)c1 | · | 4% | · | 4% | · | ·
Cc1ccccc1NCC(=O)c1ccc(Br)cc1 | -4 | -15% | 5% | -4% | -9 | -6%
Cc1ccc(S(=O)(=O)N2CCCc3cc(NC(=O)c4ccccc4Cl)ccc32)cc1 | · | 7% | · | 2% | · | ·
CC(=O)CSc1cc(C)nc2c(-c3ccccc3)c(C)nn12 | -1 | 1% | 2% | -1% | -2 | -3%
N/C(=N\OC(=O)CCCOc1ccc(Cl)cc1Cl)c1ccccn1 | 5 | 1% | -3% | -1% | 4 | -8%
Cc1nc2ccccn2c1C(=O)N/N=C/c1ccccc1 | 20* | -4% | 7% | 6% | 48 | 7%
COC(=O)c1cc2c(ccn2-c2ccc(F)cc2)n1Cc1ccc(OC(C)=O)cc1 | 59* | 7% | 2% | -5% | 122* | 4%
CCOC(=O)C(N)CSC1CC(=O)N(c2ccc(OC)cc2)C1=O (centres undefined) | -1 | 32µM* | -29% | 4% | -6 | 3%
O=C(N/N=C/c1cc2c(cc1Br)OCO2)c1c[nH]c2ccccc12 | 13 | 0% | 2% | 4% | 66 | 1%
Cc1cc(Cl)ccc1NC(=O)C1COc2ccccc2O1 (centres undefined) | 37* | 12% | -5% | 4% | 87* | 1%
CCOC(=O)c1ccccc1NC(=O)NC(C)c1c(-n2cccc2)sc(C)c1C (centres undefined) | · | -8% | · | 2% | · | ·
Cc1nn(-c2ccc(N3CCOCC3)nn2)c(C)c1CCC(=O)Nc1ccc(F)cc1F | · | 7% | · | -2% | · | ·
Cc1noc(C(=O)Nc2cccnc2)c1Cl | -6 | -20% | 3% | 3% | -9 | 4%
Cc1ccc(NC(=O)c2oc3ccccc3c2NC(=O)C2CCCO2)cc1C (centres undefined) | 42* | 0% | -9% | 1% | 100* | 0%
COc1ccc(NC(=O)Nc2ccc(Br)c(C)c2)cc1 | 11 | 10% | -2% | 3% | 31* | 0%
CCOc1ccc(NC(=O)CSc2nc(C)c(C(=O)Nc3ccccc3)c(-c3ccc(Cl)cc3)c2C#N)cc1 | · | -1% | · | 1% | · | ·
COc1ccc(Nc2nc(CC(C)=O)ns2)cc1OC | -5 | 13µM* | -5% | -10% | 4 | -7%
O=c1c2c3nc4ccccc4nc3n(/N=C/c3ccco3)c2ncn1CCC1=CCCCC1 | 19 | 13µM* | 0% | -9% | 14 | 7%
Cc1ccc(N=C2NC(=O)/C(=C\c3cccs3)S2)cc1C | 28* | -9% | -6% | -5% | 72* | -2%
COc1ccc(OC)c(NC(=O)c2ccccc2N(Cc2ccccc2)S(C)(=O)=O)c1 | -1 | -22% | -10% | 13µM* | 13 | 6%
CCOC(=O)C1CCN(C2=C(NS(=O)(=O)c3ccc(Br)cc3)C(=O)c3ccccc3C2=O)CC1 | 16* | -25% | ? | -11% | 5 | -8%
COc1cc(O)ccc1-c1nc2ccc(Br)cn2c1Nc1ccccc1C | · | -36% | · | -2% | · | ·
CN(Cc1ccon1)Cc1cn(C)nc1-c1ccc(Oc2ccccc2)cc1 | -2 | -11% | -11% | -11% | -2 | 4%
COc1cc(C(=O)Nc2ccc(N(C)C)cc2)cc(OC)c1OC | 25* | -28% | -7% | -12% | 58* | -1%
Cc1onc(-c2ccccc2)c1C(=O)OCCOc1ccccc1F | 34* | 6% | -3% | -7% | 37 | 3%
SMILES | Cycloheximide cs | Sm TGR block | FBPA Giardia inh | TbPYK inhibitor | Shiga toxin inh | LmPK inh
COc1ccc(CN2CCNC(=O)C2CC(=O)N(C)CC2CCOCC2)cc1OC (centres undefined) | -2 | ? | -18% | 1% | -4 | -1%
CSC1=C(C#N)C(=O)NC(c2ccc(Cl)cc2)S1 (centres undefined) | 1 | 10µM* | -4% | 2% | -16 | -1%
Cc1nc2ccc(C(=O)c3ccccc3)cc2[nH]1 | 34* | 0% | -4% | ? | 53* | -3%
O=C(Nc1ccc2c(c1)OCO2)Nc1ccc2c(c1)OCO2 | 29* | · | -8% | -6% | 75* | -1%
CCN1C(=O)[C@H]2[C@H]3[C@H](O)[C@H](O)C/C(=N/OC/C=C(\C)CCC=C(C)C)[C@@H]3CC[C@@H]2C1=O | · | · | 0%[12.9 µM] | · | · | ·
CCc1cc(=O)oc2c(C)c(OC(C)C(=O)NCCCn3ccnc3)ccc12 (centres undefined) | -3 | 11% | 4% | 1% | -1 | 6%
Oc1ccc2ccccc2c1C=NC12CN3CCN(CN(C3)C1)C2 | 8 | 45µM* | 14µM* | -2% | 25 | -4%
c1csc(Cc2nc3ccccc3[nH]2)c1 | 24* | 3% | -12% | 0% | 35 | -2%
O=C(/C=C/c1ccccc1)Nc1cccnc1 | 28* | -2% | -4% | -3% | 33* | -13%
CCOC(=O)N1CCN(C(=O)CSC2=NS(=O)(=O)c3ccccc3N2)CC1 | · | 1% | · | 6% | · | ·
COc1ccc(OC)c(NC(=O)COCc2cc(-c3ccc(F)cc3)on2)c1 | · | 29% | · | -8% | · | ·
O=C(COC(=O)c1ccc(Cl)c(S(=O)(=O)N2CCCCC2)c1)NC1CCCCC1 | · | · | · | 6% | · | ·
O=C(c1cc2cc(Cl)ccc2[nH]1)N1CCN(C(=O)c2ccco2)CC1 | 6 | 16µM* | · | 0% | 2 | 12%
Cc1ccnc(N2C(=O)c3ccccc3C2O)c1 (centres undefined) | 39* | 0% | -5% | ? | 42 | ?
O=S(=O)(CC(CN1CCCC1)N1CCCC1)c1ccc2ccccc2c1 (centres undefined) | 2 | 16µM* | 5% | 2% | 3 | -2%
O=[N+]([O-])c1ccccc1NC(=S)N/N=C/c1ccc(O)c(O)c1 | 22* | -22% | ? | -11% | 74* | 0%
O=C(NC1CCCC1)c1cc(Nc2cccc(C(F)(F)F)c2)nc2ccccc12 | · | 2% | · | 1% | · | ·
CC(=O)Nc1nc2n(n1)C(c1ccc(F)cc1)C=C(c1ccc(Cl)cc1)N2 (centres undefined) | · | 5% | · | 0% | · | ·
CCOc1ccccc1NC(=O)c1c(NC(=O)Cc2ccc(OC)cc2)sc2c1CCC2 | · | 9% | · | 0% | · | ·
